From PubChem BioAssay (NCATS)
“And” between values parts separate entries of the source, which are not always exact repeats. Equal entries are not always repeated. Results filed as inconclusive are left out. The source made the active and inactive calls. Unless noted, calls follow the shape of the dose curve; as a rule, active = well fitted curve in either direction with a large enough effect (not every such curve was filed as active); inconclusive = small, poorly fitted or top-dose-only effect, or another doubt; inactive = flat fitted curve, though single readings scatter.

Columns and labels:
[1] = AP1 Signaling Pathway (AID 357); also: % is scaled to controls: 0 for no effect and ±100 for the full control effect
Method in brief: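 ME-180 cells with beta-lactamase reporter under AP-1 response element, stimulated with EC50 EGF; compounds tested in titration series, 5 h at 37 °C. CCF4 substrate added 2.5 h at room temperature; 460/530 nm emission ratio gave %activity and AC50.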

[2] = molecular target: Cytochrome P450 1A2 (Homo sapiens) (UniProt P05177); test: p450-cyp1a2 (AID 410; calls by dose curve; also: potency is read from the fitted curve at half-maximal effect;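 as to activity change, negative = inhibition: -100% = full effect of reference inhibitor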)
Sequence of Cytochrome P450 1A2 (Homo sapiens) (P05177 whole entry, looked up): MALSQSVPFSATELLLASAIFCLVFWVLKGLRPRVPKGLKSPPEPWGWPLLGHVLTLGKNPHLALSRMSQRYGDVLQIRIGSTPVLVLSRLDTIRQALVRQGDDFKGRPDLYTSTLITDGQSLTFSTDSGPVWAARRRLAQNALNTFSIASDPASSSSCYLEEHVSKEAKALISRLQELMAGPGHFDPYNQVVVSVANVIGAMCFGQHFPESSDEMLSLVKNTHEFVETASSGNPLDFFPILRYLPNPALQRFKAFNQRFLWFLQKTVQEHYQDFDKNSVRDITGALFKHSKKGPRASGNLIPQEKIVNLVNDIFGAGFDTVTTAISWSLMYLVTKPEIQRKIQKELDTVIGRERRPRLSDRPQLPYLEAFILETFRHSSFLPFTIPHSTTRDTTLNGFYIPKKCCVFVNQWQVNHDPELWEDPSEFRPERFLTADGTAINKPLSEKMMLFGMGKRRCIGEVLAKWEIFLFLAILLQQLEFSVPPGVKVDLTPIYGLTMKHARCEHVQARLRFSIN
Method in brief: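 Read-out is luminescence from luciferin produced by CYP1A2 demethylation of Luciferin-ME (100uM, at Km). Detection reagent stopped the 60 min NADPH-dependent reaction; signals were normalized to 57 uM furafylline.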

[3] = NFAT Signaling Pathway (AID 444); conditions: Jurkat NFAT-bla M1, carbachol, beta-lactamase ratio, 5 h;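 also: carbachol stimulus at about its EC50 of 1 µM final; % is scaled to controls: 0 for no effect and ±100 for the full control effect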
Method in brief: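 Jurkat cells with NFAT-driven β-lactamase reporter and co-expressed M1 receptor, stimulated with carbachol (final 1 uM, ~EC50), compound titration, 5 h at 37 °C. CCF4 loaded 1 h at RT; 460/530 nm ratio gave %activity and AC50.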

[4] = Stat Signaling Pathway (AID 446);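 also: ME-180 cervical cancer cells given 40 pM IL-6 alongside compound; SIE-controlled beta-lactamase reporter measured as 460/530 nm FRET emission ratio; % is scaled to controls: 0 for no effect and ±100 for the full control effect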
Method in brief: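 Normalization used AC90 stimulation (300 pM IL-6) and AC90 inhibition (125 nM pan-JAK inhibitor at 40 pM IL-6). The underlying signal is SIE-driven beta-lactamase in ME-180 cells after 5 h IL-6 exposure with compound.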

[5] = molecular target: Glucocorticoid receptor (Homo sapiens) (UniProt P04150); test: GR-GFP Redistribution (AID 450;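 active = compounds whose dose series gives a full or clear partial fitted curve of increased nuclear translocation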; also: potency is read from the fitted curve at half-maximal effect); conditions: U2OS GR-GFP nuclear translocation, laser cytometry, 2 h
Sequence of Glucocorticoid receptor (Homo sapiens) (P04150 whole entry, looked up, the tested form may be a part): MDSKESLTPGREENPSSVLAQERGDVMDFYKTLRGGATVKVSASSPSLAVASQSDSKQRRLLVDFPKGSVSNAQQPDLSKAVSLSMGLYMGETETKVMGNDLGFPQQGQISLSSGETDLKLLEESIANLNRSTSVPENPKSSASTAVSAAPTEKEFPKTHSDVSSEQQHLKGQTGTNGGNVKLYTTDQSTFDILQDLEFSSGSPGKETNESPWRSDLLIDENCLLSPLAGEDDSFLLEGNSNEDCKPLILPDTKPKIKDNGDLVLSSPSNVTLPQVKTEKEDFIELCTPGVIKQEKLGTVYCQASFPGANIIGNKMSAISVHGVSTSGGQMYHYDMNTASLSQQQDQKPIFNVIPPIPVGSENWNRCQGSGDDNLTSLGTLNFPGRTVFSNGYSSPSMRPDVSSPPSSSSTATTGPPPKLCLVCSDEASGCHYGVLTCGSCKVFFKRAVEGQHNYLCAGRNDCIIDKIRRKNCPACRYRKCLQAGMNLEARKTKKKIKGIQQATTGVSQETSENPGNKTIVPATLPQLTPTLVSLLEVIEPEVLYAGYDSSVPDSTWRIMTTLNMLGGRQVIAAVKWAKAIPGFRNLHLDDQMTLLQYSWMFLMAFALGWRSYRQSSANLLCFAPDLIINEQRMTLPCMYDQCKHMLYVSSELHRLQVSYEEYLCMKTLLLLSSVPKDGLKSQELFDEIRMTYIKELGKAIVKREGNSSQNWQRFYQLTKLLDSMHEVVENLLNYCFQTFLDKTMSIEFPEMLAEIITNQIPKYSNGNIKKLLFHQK

[6] = molecular target: Glucocorticoid receptor (Homo sapiens) (UniProt P04150); test: GR-EFC Redistribution (AID 451; calls by dose curve; also: potency is read from the fitted curve at half-maximal effect); conditions: CHO-K1 GR-EFC translocation, beta-gal luminescence, 2 h
Method in brief: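 CHO-K1 cells expressing nuclear EA and GR-ED fragments of b-gal; compounds titrated up to 46 uM final, 2 h at 37 C. GR nuclear translocation read as complemented b-gal luminescence after 1 h RT detection.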

[7] = molecular target: Mitogen-activated protein kinase 10 (Mus musculus) (UniProt Q61831); test: JNK3 AlphaScreen Assay (AID 530);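 also: kinase came from lysate of stimulated human HepG2 cells; signal reports phosphorylation of biotinylated GST-cJun 1-79 at Ser73 with 10 µM ATP; % is scaled to controls: 0 for no effect and ±100 for the full control effect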
Method in brief: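 HepG2 lysate (IL-1b/TNFa pre-activated) + biotin-GST-cJun 1-79 + anti-pSer73 cJun; cpd titration, 15 min RT; ATP 10 uM start; Tris pH 7.6, MgCl2, DTT, vanadate; beads in EDTA buffer; AlphaScreen.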

[8] = Cell Viability - BJ (AID 421; calls by dose curve;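 also: potency is read from the fitted curve at half-maximal effect; cells exposed to compound for 40 hours at 37 °C before readout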); conditions: BJ fibroblast viability, qHTS
Method in brief: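 Normal human BJ foreskin fibroblasts, 1500/well in complete medium, treated 40 hr at 37 °C. Cellular ATP by CellTiter-Glo luminescence; normalized to DMSO and 100 uM tamoxifen, AC50 from Hill fit.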

[9] = Cell Viability - Jurkat (AID 426;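 active = dose-dependent loss of cell ATP signal giving a full or clear fitted curve, ranked by lower potency value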; also: potency is read from the fitted curve at half-maximal effect); conditions: qHTS
Method in brief: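 Cytotoxicity was scored as loss of cellular ATP, measured by luciferase-based luminescence, in Jurkat clone E6-1 cells after 40 h compound treatment; tamoxifen and doxorubicin served as positive controls.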

[10] = Cell Viability - Hek293 (AID 427;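 active = compounds whose dose-response curve shows a full or clear partial loss of cell viability, called from curve shape rather than a numeric limit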;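 also: potency is read from the fitted curve at half-maximal effect; cells exposed to compound for 40 hours at 37 °C before reading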); conditions: qHTS
Method in brief: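 HEK293 cells in complete medium were exposed to compound for 40 hr at 37 °C, then cellular ATP was read by CellTiter-Glo luminescence. Data were normalized to DMSO (basal) and 100 uM tamoxifen (100% inhibition), and AC50 came from Hill fits.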

[11] = Cell Viability - HepG2 (AID 433; calls by dose curve;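 also: potency is read from the fitted curve at half-maximal effect; potency for ATP loss meaning cytotoxicity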); conditions: qHTS
Method in brief: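 Read-out is luciferase-based quantitation of cellular ATP as a measure of viable HepG2 cells after 40 h treatment at 37 °C. Signal decrease is scaled between DMSO-only and 100 uM tamoxifen controls, with AC50 fitted by the Hill equation.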

[12] = Cell Viability - MRC5 (AID 434; calls by dose curve;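 also: potency is read from the fitted curve at half-maximal effect; potency reflects cytotoxicity seen as loss of intracellular ATP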); conditions: MRC5 lung fibroblast viability, qHTS
Method in brief: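 ATP luminescence read-out (CellTiter-Glo, 20 min RT) after 40 hr, 37 °C compound exposure of 1500 MRC5 cells/well. Data normalized to DMSO (basal) and 100 uM tamoxifen (100% inhibition); AC50 from standard Hill equation.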

[13] = Cell Viability - SK-N-SH (AID 435; calls by dose curve;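 also: potency is read from the fitted curve at half-maximal effect; compound exposure lasted 40 h at 37 °C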); conditions: SK-N-SH neuroblastoma cell viability qHTS
Method in brief: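 Luminescent ATP signal served as the viability read-out after 40 hours of compound treatment of human neuroblastoma SK-N-SH cells. Concentration-response data, scaled between DMSO and 100 uM tamoxifen, gave AC50 values by standard Hill modeling.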

[14] = Cell Viability - N2a (AID 540; active = well fitted curve in the direction sought with a large enough effect; an effect the other way counts as inactive or inconclusive;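 also: plate controls were DMSO alone for no effect and tamoxifen control for full effect; nearly all actives have a fitted effect of over 45% in size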)
Method in brief: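 In this qHTS cytotoxicity screen, ATP-dependent luciferase luminescence reports viable N2a cells after a 40 hr compound exposure in complete culture medium. Potencies are AC50 values from standard Hill equation fits.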

[15] = Cell Viability - HUV-EC-C (AID 542; active = well fitted curve in the direction sought with a large enough effect; an effect the other way counts as inactive or inconclusive; also: % is scaled to controls: 0 for no effect and ±100 for the full control effect; nearly all actives have a fitted effect of over 35% in size)
Method in brief: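 Concentration-dependent ATP loss in HUV-EC-C cells is the measure. Exposure lasts 40 hr at 37 °C; luminescence follows CellTiter-Glo addition, and Hill fits give AC50.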

[16] = Cell Viability - H-4-II-E (AID 543; active = well fitted curve in the direction sought with a large enough effect; an effect the other way counts as inactive or inconclusive; also: % is scaled to controls: 0 for no effect and ±100 for the full control effect; nearly all actives have a fitted effect of over 35% in size)
Method in brief: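 AC50 from Hill-modelled qHTS concentration-response curves. H-4-II-E rat hepatoma cells in complete medium, 40 hr exposure at 37 °C, viability by CellTiter-Glo ATP luminescence.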

[17] = Cell Viability - SH-SY5Y (AID 544; active = well fitted curve in the direction sought with a large enough effect; an effect the other way counts as inactive or inconclusive;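 also: 0% = DMSO alone and -100% = 100 µM tamoxifen; nearly all actives have a fitted effect of over 55% in size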); conditions: SH-SY5Y neuroblastoma cell viability; at 92.2 µM (top of the series)
Method in brief: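 Quantitative HTS in SH-SY5Y neuroblastoma cells, 40 hr treatment at 37 °C, ATP content by luciferase luminescence; AC50 from Hill fits.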

[18] = Cell Viability - Renal Proximal Tubule (AID 545; active = well fitted curve in the direction sought with a large enough effect; an effect the other way counts as inactive or inconclusive;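 also: 0% = DMSO only and -100% = 100 µM tamoxifen; nearly all actives have a fitted effect of over 40% in size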)
Method in brief: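 Luminescent ATP signal (CellTiter-Glo) served as the viability read-out after 40 hr compound exposure of freshly isolated rat proximal tubule cells at 37 °C. Concentration-dependent ATP loss was fitted with the Hill equation to give AC50.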

[19] = molecular target: Lysosomal acid glucosylceramidase (Homo sapiens) (UniProt P04062); test: Glucocerebrosidase-p2 (AID 348; in the data active = potency below about 10 µM; also: potency is read from the fitted curve at half-maximal effect); conditions: purified GBA, blue fluorogenic substrate, 40 min
Sequence of Lysosomal acid glucosylceramidase (Homo sapiens) (P04062 whole entry, looked up): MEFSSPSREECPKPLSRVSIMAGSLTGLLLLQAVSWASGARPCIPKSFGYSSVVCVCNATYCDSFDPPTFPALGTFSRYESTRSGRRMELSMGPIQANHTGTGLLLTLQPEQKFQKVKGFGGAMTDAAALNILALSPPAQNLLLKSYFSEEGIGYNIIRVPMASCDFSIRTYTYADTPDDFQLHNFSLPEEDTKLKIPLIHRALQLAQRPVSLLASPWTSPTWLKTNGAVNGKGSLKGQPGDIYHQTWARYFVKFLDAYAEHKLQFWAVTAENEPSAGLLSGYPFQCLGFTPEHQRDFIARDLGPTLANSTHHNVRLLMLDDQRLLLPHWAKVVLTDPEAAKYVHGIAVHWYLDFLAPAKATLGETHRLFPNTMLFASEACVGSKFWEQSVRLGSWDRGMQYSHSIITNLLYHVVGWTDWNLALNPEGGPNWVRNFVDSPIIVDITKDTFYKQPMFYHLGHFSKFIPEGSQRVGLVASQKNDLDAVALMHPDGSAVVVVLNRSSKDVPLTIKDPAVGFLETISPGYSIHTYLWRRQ
Method in brief: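 Normal human glucocerebrosidase (0.2 nM) with blue fluorogenic substrate (80 uM final) in citrate/phosphate pH 5.9 with 10mM sodium taurocholate, 0.01% tween-20; 40 min RT, NaOH/glycine stop; fluorescence Ex 365/Em 440; AC50 from a titration from 0.6 nM upwards.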

[20] = Cell Viability - NIH 3T3 (AID 541; active = well fitted curve in the direction sought with a large enough effect; an effect the other way counts as inactive or inconclusive;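 also: plate controls were DMSO alone for no effect and tamoxifen positive control for full effect; nearly all actives have a fitted effect of over 25% in size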)
Method in brief: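 In this cytotoxicity screen, acute toxicity is scored as an ATP drop measured by CellTiter-Glo in NIH 3T3 fibroblasts following a 40 hr, 37 °C incubation with compound.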

[21] = at 17.2 µM (top of the series) unless noted

NC(N)=NS(=O)(=O)c1ccc(N)cc1
inactive: outcome [1] | Potency [2] | activity change, negative = inhibition [3, 21] -6.04% and -19.4% | outcome [4] | Potency [5] > 20.6 µM | Potency [6] > 20.6 µM

CN/C(=C\[N+](=O)[O-])NCCSCc1csc(CN(C)C)n1
inactive: outcome [1] | Potency [2] | activity change, negative = inhibition [3, 21] -2.1% | outcome [4] | Potency [5] > 20.6 µM | Potency [6] > 20.6 µM | outcome [7]

Cc1cc(NC(=O)C2=C(O)c3ccccc3S(=O)(=O)N2C)no1
inactive: outcome [1] | Potency [2] | activity change, negative = inhibition [3, 21] -5.7% and 4.09% | outcome [4] | Potency [5] > 20.6 µM | Potency [6] > 20.6 µM

Nc1ccc(S(=O)(=O)c2ccc(N)cc2)cc1
inactive: outcome [1] | Potency [8] > 92 µM | Potency [9] > 92 µM | Potency [10] > 92 µM | Potency [11] > 92 µM | Potency [12] > 92 µM | Potency [13] > 92 µM | activity change, negative = inhibition [3, 21] -0.066% and 13.8% | outcome [4] | outcome [14] | outcome [15] | outcome [16] | viability change, negative = cytotoxic [17] -10.9% | outcome [18]

COc1ccc2cc(CCC(C)=O)ccc2c1
active: Potency [2] 0.398 µM
inactive: outcome [1] | activity change, negative = inhibition [3, 21] -1.6% | outcome [4] | Potency [5] > 20.6 µM | Potency [6] > 20.6 µM

CN1CCCN=C1COC(=O)C(O)(c1ccccc1)C1CCCCC1 (stereo not given)
active: activity change, negative = inhibition [3, 21] -84.1%
inactive: outcome [1] | outcome [4] | Potency [5] > 20.6 µM

CCc1cccc(CC)c1NC(=O)CN(CC(=O)O)CC(=O)O
inactive: outcome [1] | Potency [2] | activity change, negative = inhibition [3, 21] -2.21% | outcome [4] | Potency [5] > 20.6 µM | Potency [6] > 20.6 µM | outcome [7]

O=C(O)c1ccccc1C(=O)Nc1ccc(S(=O)(=O)Nc2nccs2)cc1
inactive: outcome [1] | Potency [2] | activity change, negative = inhibition [3, 21] 11.2% | outcome [4] | Potency [5] > 20.6 µM | Potency [6] > 20.6 µM

Cn1c([N+](=O)[O-])cnc1COC(N)=O
inactive: outcome [1] | Potency [2] | activity change, negative = inhibition [3, 21] -6.16% and -23.1% | outcome [4] | Potency [5] > 20.6 µM | Potency [6] > 20.6 µM

O=C(Cn1ccnc1[N+](=O)[O-])NCCO
inactive: outcome [1] | Potency [2] | activity change, negative = inhibition [3, 21] -5.19% | outcome [4]

CCN(CC)CCOC(=O)C(c1ccccc1)c1ccccc1
inactive: outcome [1] | outcome [4] | Potency [5] > 20.6 µM | Potency [6] > 20.6 µM
active: Potency [2] 5.01 µM | activity change, negative = inhibition [3, 21] -79.3%

CC1CCc2cc(F)cc3c(=O)c(C(=O)O)cn1c23 (stereo not given)
inactive: outcome [1] | activity change, negative = inhibition [3, 21] 13.1% | outcome [4] | Potency [5] > 20.6 µM

NS(=O)(=O)c1ccc(C(=O)O)cc1
inactive: Potency [19] > 11.4 µM | outcome [1] | Potency [2] | activity change, negative = inhibition ([3]; at 7.69 µM (top of the series)) 7.39% | activity change, negative = inhibition ([3]; at 17.2 µM (top of the series)) 8.44% | outcome [4] | Potency [5] > 46 µM and > 20.6 µM | Potency [6] > 9.22 µM

O=S1(=O)OC(c2ccc(O)cc2)(c2ccc(O)cc2)c2ccccc21
inactive: Potency [19] > 11.4 µM | outcome [1] | activity change, negative = inhibition [3, 21] 14.9% [at 7.69 µM] | outcome [4]

CC(=O)N[C@@H](CC(C)C)C(=O)O
inactive: outcome [1] | activity change, negative = inhibition [3, 21] 1.74% | outcome [4]

CCCCCCCC(=O)OCC(COC(=O)CCCCCCC)OC(=O)CCCCCCC
inactive: Potency [8] > 92 µM | Potency [9] > 92 µM | Potency [10] > 92 µM | Potency [11] > 92 µM | Potency [12] > 92 µM | Potency [13] > 92 µM | outcome [14] | outcome [20] | outcome [15] | outcome [16] | viability change, negative = cytotoxic [17] -12.2% | outcome [18]

CN(C(=O)c1c(O)c2ccccc2n(C)c1=O)c1ccccc1
inactive: Potency [2] | Potency [5] > 46 µM | Potency [6] > 46 µM | outcome [7]

O=C(O)CCCCC1CCSS1 (stereo not given)
inactive: Potency [8] > 92 µM | Potency [9] > 92 µM | Potency [10] > 92 µM | Potency [11] > 92 µM | Potency [12] > 92 µM | Potency [13] > 92 µM | outcome [14] | outcome [20] | outcome [15] | outcome [16] | viability change, negative = cytotoxic [17] -17.1% | outcome [18]

O=C(O)CCCc1ccccc1
inactive: outcome [1] | activity change, negative = inhibition [3, 21] 20.3% | outcome [4] | Potency [5] > 20.6 µM

O=C(c1ccccc1)C(O)c1ccccc1 (stereo not given)
inactive: Potency [8] > 92 µM | Potency [9] > 92 µM | Potency [10] > 92 µM | Potency [11] > 92 µM | Potency [12] > 92 µM | Potency [13] > 92 µM | outcome [14] | outcome [20] | outcome [15] | outcome [16] | viability change, negative = cytotoxic [17] -3.66% | outcome [18]
